Laboratory results taken from the supplement of paper PMC6992640.
± gives the standard deviation of the averaged measurements.

How the values were obtained:
Assay in all cases: cell viability (% of vehicle); higher = less cytotoxic
[1] = system: HCI01 (cells of a triple-negative basal-like breast cancer xenograft); conditions: 1 µM; 72 h
[2] = system: UCD52 (cells of a triple-negative basal-like breast cancer xenograft); conditions: 1 µM; 72 h
[3] = system: WHIM2 (cells of a triple-negative basal-like breast cancer xenograft); conditions: 1 µM; 72 h
[4] = system: WHIM30 (cells of a triple-negative basal-like breast cancer xenograft); conditions: 1 µM; 72 h
[5] = system: HCI01; conditions: 10 µM; 72 h
[6] = system: HCI03 (cells of an ER-positive luminal breast cancer xenograft); conditions: 10 µM; 72 h
[7] = system: HCI09 (cells of a triple-negative luminal androgen receptor type breast cancer xenograft); conditions: 10 µM; 72 h
[8] = system: HCI11 (cells of an ER-positive luminal breast cancer xenograft); conditions: 10 µM; 72 h
[9] = system: HCI13 (cells of an ER-positive luminal breast cancer xenograft); conditions: 10 µM; 72 h
[10] = system: HCI16 (cells of a triple-negative basal-like breast cancer xenograft); conditions: 10 µM; 72 h
[11] = system: UCD52; conditions: 10 µM; 72 h
[12] = system: WHIM2; conditions: 10 µM; 72 h
[13] = system: WHIM30; conditions: 10 µM; 72 h

Row | SMILES | cell viability [1] | cell viability [2] | cell viability [3] | cell viability [4] | cell viability [5] | cell viability [6] | cell viability [7] | cell viability [8] | cell viability [9] | cell viability [10] | cell viability [11] | cell viability [12] | cell viability [13]
1 | CC[C@@]1(O)C(=O)OCc2c1cc1n(c2=O)Cc2cc3c(CN(C)C)c(O)ccc3nc2-1 [Topotecan] | 65.9 | 101 | 56.5 | 37.4 | 42.8 ± 6.2 | 128 | 28.1 ± 0.98 | 44.4 | 49.1 ± 5.8 | 73 | 42.4 ± 0.96 | 44.5 ± 3.2 | 83.2 ± 6.8
2 | Cc1ccc(C(=O)N(CCCN)C(c2nc3cc(Cl)ccc3c(=O)n2Cc2ccccc2)C(C)C)cc1 (stereo not drawn) | 98.7 | 47.7 | 62.5 | 78 | 34.6 ± 0.75 | 41.2 | 22.4 ± 2.7 | 56.8 | 38.3 ± 4 | 45.5 | 122 ± 8.3 | 34.8 ± 0.98 | 39.8 ± 4
3 | Clc1ccc(COC(Cn2ccnc2)c2ccc(Cl)cc2Cl)c(Cl)c1.O=[N+]([O-])O (stereo not drawn) [Miconazole Nitrate] | 100 | 96.9 | 111 | 95.9 | 32 ± 8.9 | 93.1 | 27.3 ± 7.1 | 79.9 | 56.9 ± 7.8 | 113 | 48.6 ± 5.8 | 37 ± 9.7 | 128 ± 2
4 | COc1cc2nccc(Oc3ccc(NC(=O)Nc4cc(C)on4)c(Cl)c3)c2cc1OC [Tivozanib (AV-951)] | 91 | 61.4 | 94.3 | 85.1 | 85.4 ± 37 | 80 | 67 ± 50 | 75.1 | 60.9 ± 7.7 | 69.7 | 81.1 ± 22 | 61.7 ± 18 | 57.6 ± 2.1
5 | CO[C@H]1/C=C/O[C@@]2(C)Oc3c(C)c(O)c4c(O)c(c(/C=N/N5CCN(C6CCCC6)CC5)c(O)c4c3C2=O)NC(=O)/C(C)=C\C=C\[C@H](C)[C@H](O)[C@@H](C)[C@@H](O)[C@@H](C)[C@H](OC(C)=O)[C@@H]1C [Rifapentine] | 93.7 | 88.8 | 104 | 95.8 | 47.7 ± 28 | 120 | 26.9 ± 5.9 | 104 | 133 ± 18 | 122 | 77.4 ± 4.6 | 53.9 ± 24 | 117.8 ± 0.39
6 | COc1cc2nccc(Oc3ccc(NC(=O)C4(C(=O)Nc5ccc(F)cc5)CC4)cc3)c2cc1OC.O=C(O)CC(O)C(=O)O [Cabozantinib malate (XL184)] | 92.9 | 93.9 | 90.8 | 84.4 | 88.7 ± 13 | 45.4 | 58.2 ± 4.8 | 44 | 85.1 ± 15 | 63.4 | 34.5 ± 3.2 | 105 ± 6.6 | 56 ± 1.8
7 | CC1=C(C(=O)OC(C)C)C(c2cccc([N+](=O)[O-])c2)C(C(=O)OC2CN(C(c3ccccc3)c3ccccc3)C2)=C(N)N1 (stereo not drawn) [Azelnidipine] | 93.6 | 73.5 | 85.9 | 88.3 | 33.6 ± 1.3 | 59 | 21.5 ± 0.58 | 80.4 | 41.6 ± 5.9 | 62 | 93.5 ± 6.1 | 61.3 ± 19 | 57.7 ± 26
8 | Cn1cnc2c(F)c(Nc3ccc(Br)cc3F)c(C(=O)NOCCO)cc21 | 71.6 | 59.9 | 80.7 | 69.9 | 84.1 ± 12 | 90.7 | 65.6 ± 13 | 76.4 | 70.9 ± 7.1 | 79.6 | 59.8 ± 8.5 | 55.2 ± 20 | 106 ± 14
9 | O=C(NC1CCN(CCCCC2(C(=O)NCC(F)(F)F)c3ccccc3-c3ccccc32)CC1)c1ccccc1-c1ccc(C(F)(F)F)cc1 [Lomitapide] | 92.2 | 56.3 | 62.7 | 63.8 | 34.8 ± 7.4 | 49.3 | 26.5 ± 2.4 | 43.7 | 33.8 ± 3.2 | 47.3 | 33 ± 3 | 41 ± 4.1 | 109 ± 5.5
10 | COc1cc(C(=O)O)ccc1NC(=O)C1NC(CC(C)(C)C)C(C#N)(c2ccc(Cl)cc2F)C1c1cccc(Cl)c1F (stereo not drawn) | 95.1 | 89.1 | 99.1 | 91.3 | 63.9 ± 30 | 143 | 37.1 ± 9.3 | 118 | 60.9 ± 7.6 | 97.1 | 101 ± 6.1 | 44.9 ± 8.6 | 102 ± 14
11 | CN1CCN(CCCN2c3ccccc3Sc3ccc(C(F)(F)F)cc32)CC1.Cl.Cl [Trifluoperazine 2HCl] | 95.7 | 82.1 | 102 | 84.9 | 42.8 ± 8.5 | 57.4 | 30.2 ± 8 | 82.1 | 42.2 ± 2 | 54.1 | 33.8 ± 2.4 | 43.3 ± 3.1 | 97.8 ± 6.6
12 | COc1cccc2c1C(=O)c1c(O)c3c(c(O)c1C2=O)C[C@@](O)(C(C)=O)C[C@@H]3O[C@H]1C[C@H](N)[C@H](O)[C@H](C)O1.Cl [Daunorubicin HCl] | 128 | 27.8 | 23.1 | 48 | 32.2 ± 4.8 | 141 | 32.8 ± 8.5 | 31.2 | 41.3 ± 3.9 | 49.9 | 30.4 ± 2.6 | 42.07 ± 0.39 | 44.6 ± 10
13 | CC(C)N=c1cc2n(-c3ccc(Cl)cc3)c3ccccc3nc-2cc1Nc1ccc(Cl)cc1 [Clofazimine] | 88.1 | 84.9 | 90.3 | 80.2 | 54.8 ± 28 | 83.9 | 38.8 ± 13 | 88.8 | 43.6 ± 9.1 | 77.6 | 44.2 ± 1.7 | 53.1 ± 15 | 68.8 ± 6.1
14 | CCCCCCCCCCCC1=C(O)C(=O)C=C(O)C1=O [Embelin] | 92.8 | 86.8 | 93.5 | 85.6 | 75.6 ± 18 | 97.1 | 22.8 ± 1.3 | 54.1 | 86.3 ± 2.1 | 92.7 | 72.3 ± 5.4 | 77.1 ± 2.9 | 70.1 ± 13
15 | CCN(CC)CCCC(C)Nc1ccnc2cc(Cl)ccc12.O=P(O)(O)O.O=P(O)(O)O (stereo not drawn) [Chloroquine diphosphate] | 88.7 | 68.5 | 77.4 | 81.2 | 75.4 ± 4.4 | 93.1 | 95.5 ± 18 | 88.4 | 142 ± 20 | 102 | 72.7 ± 0.86 | 71.2 ± 17 | 74.46 ± 0.26
16 | COc1cc2c(Nc3ccc(Br)cc3F)ncnc2cc1OCC1CCN(C)CC1 [Vandetanib (ZD6474)] | 70 | 46.5 | 37.5 | 64.8 | 59.1 ± 20 | 32.2 | 30.7 ± 21 | 52.9 | 73.4 ± 36 | 56.4 | 25.2 ± 4.2 | 54.4 ± 11 | 25.7 ± 1.9
17 | Clc1ccc(C(Cn2ccnc2)OCc2ccsc2Cl)c(Cl)c1 (stereo not drawn) [Tioconazole] | 98.7 | 104 | 111 | 90.1 | 115 ± 63 | 110 | 40.7 ± 32 | 92.1 | 50.1 ± 3.6 | 119 | 60.2 ± 8.4 | 35.8 ± 5.1 | 100 ± 2.3
18 | CC(O)C(=O)O.CCOc1ccc2nc3cc(N)ccc3c(N)c2c1.O [Ethacridine lactate monohydrate] | 83.7 | 95.6 | 58.8 | 68.3 | 57.6 ± 15 | 41.6 | 24.4 ± 4.4 | 36.3 | 57.4 ± 17 |  | 158 ± 32 | 49.6 ± 8.4 | 76.2 ± 3
